Results on 98 compounds are retold here after PubChem BioAssay AID492997 (Johns Hopkins Ion Channel Center, 2010).

The term inhibition denotes how much of the control response was suppressed.

Hit rate of the full screen: of about 4,900 compounds, about 2,000 (41%) were called active.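 The calls were made as follows: active = thallium signal drop beyond 5 SD of the untreated control mean, on both duplicate plates; inactive = the rest.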 The set was probably picked from earlier hits. A selection follows.

The nature of the assay: nonspecific activity without KCNK9 expression – cell-based, second counter screen, non-induced KCNK9-HEK293, counter-screen for KCNK9 inhibitor project, confirmation (AID 492997).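 As to inhibition: plate controls were buffer only IC0 wells for no effect and SID17386958 at its maximal inhibitory level for full effect.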 The following applies: non-induced KCNK9-HEK293, FluxOR thallium flux, at 10 µM; hits give high values. On the technique in general: A counterscreen serves to expose hits that act by an unwanted route or on another target.
Consider `Cc1nn(CC(=O)Nc2nc3ccccc3s2)c(C)c1[N+](=O)[O-]`, for which the inhibition was 33.5% (active).

In the case of `Oc1ccc(/C=N/Nc2nc(-c3ccccc3F)nc3ccccc23)c(O)c1`, the inhibition was 32% (active).

Consider `CCCCC(=O)Nc1ccccc1N1CCN(c2ccc(F)cc2)CC1`, for which the inhibition is 43% (active).

Regarding `CC(C)CC(COCc1ccc(Cl)cc1)N1CCN(C(=O)c2ccc(C(F)(F)F)cc2)CCC1=O` (stereo not drawn), the inhibition was 29.5% (active).

In the case of `CCOC(=O)N1CCN(C(=O)COc2ccc3oc4c(c3c2)CCCC4)CC1`, the inhibition result was “inactive”.

As for `COc1cccc(-c2nn(C)c3sc(C(=O)N4CCN(c5ccccc5)CC4)cc23)c1`, the inhibition entry is “inactive”.

With `COc1cc(Cl)c(S(=O)(=O)N2CCN(Cc3ccc4c(c3)OCO4)CC2)cc1Cl`, the inhibition entry is “inactive”.

In the case of `COCCN(C(=S)Nc1cccc(Cl)c1C)C(C)c1ccco1` (stereo not drawn), the inhibition result is “inactive”.

Turning to `O=C(CC(NC(=O)c1ccccc1)c1ccccc1)Nc1ccc(F)c(F)c1` (stereo not drawn), the inhibition is 37% (active).

Consider `Cc1cc(Cl)ccc1C(=O)C1CCCN(C(=O)CCN2CCCO2)C1` (stereo not drawn), for which the inhibition result is “inactive”.

For `COc1ccc(OC)c(-c2csc(-c3cccs3)n2)c1`, the inhibition is 26.5% (active).

On to `Cc1ccc(S(=O)(=O)N2CCN(C(=O)COC(=O)c3c(C)cc(C)cc3C)CC2)c(C)c1`, for which the inhibition entry is “inactive”.

Turning to `Cc1ccc(C2=NN(C)c3nc4ccccc4n3C2)cc1`, the inhibition result was “inactive”.

On to `CCc1cccc(C)c1N(C(=O)Cn1c(CO)nc2ccccc21)C(C)COC` (stereo not drawn), for which the inhibition is 33% (active).

For `CCOC(=O)CSc1nc2c(sc(=S)n2CCc2ccccc2)c(=O)n1Cc1ccco1`, the inhibition is 35.5% (active).

`COc1ccccc1N1CCN(c2ncnc3sc(C)c(-c4ccccc4)c23)CC1`: the inhibition entry is “inactive”.

As for `O=C(Nc1nnc(SCc2ccc(Cl)cc2Cl)s1)C1COc2ccccc2O1` (stereo not drawn), the inhibition entry was “inactive”.

As for `CCOc1ccc(CN(Cc2ccco2)C(c2cccs2)c2nnnn2C(C)(C)C)cc1` (stereo not drawn), the inhibition is 41% (active).

Take `CCOC(=O)Cc1cc(=O)[nH]c(=O)[nH]1`: the inhibition result is “inactive”.

Take `CCC1=NN(C(=O)Cc2ccc([N+](=O)[O-])cc2)C(O)(c2ccc(Br)cc2)C1` (stereo not drawn): the inhibition is 28.5% (active).

For the compound `O=C(Nc1ccc2c(c1)CCC2)c1cccc(S(=O)(=O)Nc2ccccc2Cl)c1`, the inhibition result is “inactive”.

Turning to `COc1ccc([N+](=O)[O-])cc1-c1nc2ccccc2nc1-c1ccccc1`, the inhibition is 37% (active).

On to `O=C1CC(c2ccccc2)=NN1c1ccc([N+](=O)[O-])cc1`, for which the inhibition entry is “inactive”.

Regarding `O=[N+]([O-])/C=C/c1ccc2c(ccn2Cc2ccccc2)c1`, the inhibition is 44.5% (active).

Turning to `CN(c1ccccc1)S(=O)(=O)c1cccc(NC(=O)Cc2c(F)cccc2Cl)c1`, the inhibition is 23.5% (active).

With `Cc1ccc2c(c1)N(C(=O)CCC(=O)N1CCc3ccccc3C1)CCO2`, the inhibition result was “inactive”.

`CCOC(=O)C1=C(C)Nc2sc(C(=O)c3ccc(Br)cc3)c(N)c2C1c1ccc(C(=O)OC)cc1` (stereo not drawn): the inhibition is 32.5% (active).

With `CCOC(=O)c1c(NC(=O)CSc2cn(CC)c3ccccc23)sc2c1CCC2`, the inhibition entry was “inactive”.

Regarding `CC(C)(C)NC(=O)NC(=O)CN1CCC(Cc2ccccc2)CC1`, the inhibition result is “inactive”.

Take `CCCCNC(=S)N/N=C1\CCCCc2ccccc21`: the inhibition entry is “inactive”.

In the case of `CCCSc1nc(NCc2ccco2)c2c3c(sc2n1)COC(C)(CC)C3` (stereo not drawn), the inhibition is 38.5% (active).

Take `Cc1ccccc1CSCCNC(=O)c1ccc(N(C)S(=O)(=O)c2ccccc2)cc1`: the inhibition entry was “inactive”.

As for `CC(C)(C)SCCSC1=CC(=O)CC(c2ccccc2)C1` (stereo not drawn), the inhibition entry was “inactive”.

As for `Clc1ccc(Cl)c(Oc2ccc(Oc3nc(Cl)ccc3Cl)cc2)n1`, the inhibition result was “inactive”.

With `COc1cccc2cc(C(C)N(CCCN3CCOCC3)C(=O)Nc3ccc(Cl)cc3)oc12` (stereo not drawn), the inhibition is 28.5% (active).

For `O=C(Nc1ccc(Cl)c(Cl)c1)N1CC=C(c2ccccc2)CC1`, the inhibition entry was “inactive”.

On to `COc1ccc(C(=O)C2CCCN(C(=O)c3ccc(OC)o3)C2)c(C)c1` (stereo not drawn), for which the inhibition entry was “inactive”.

In the case of `CCC(c1nnnn1Cc1ccco1)N(CCc1ccccc1)Cc1cc2cccc(C)c2[nH]c1=O` (stereo not drawn), the inhibition is 33.5% (active).

With `Cc1ccc(C2=Nc3c(ccc4ccccc34)C(c3ccncc3)=NN2)cc1`, the inhibition result was “inactive”.

Take `O=C1/C(=C/c2ccc3c(c2)OCO3)CCC/C1=C\c1ccc2c(c1)OCO2`: the inhibition result was “inactive”.

On to `O=C(NCc1ccccc1)C1=C[C@@H](C2CCCCC2)C[C@@H](OCc2ccc(CO)cc2)O1`, for which the inhibition entry is “inactive”.

For `O=C(NC1Cc2ccccc2C1)c1cc(COc2cccc(C(F)(F)F)c2)on1`, the inhibition was 28% (active).

As to `O=C(COc1ccc(Cl)cc1Cl)N/N=C/c1ccccn1`, the inhibition result was “inactive”.

Regarding `O=C1N=C2SCCN2/C1=C\c1c(Cl)cccc1Cl`, the inhibition entry was “inactive”.

For the compound `O=C(COC(=O)/C(=C/c1cccs1)c1cccs1)NCc1ccccc1Cl`, the inhibition was 31% (active).

Consider `COc1ccc(OC)c(C(=O)c2coc3ccc(OC)cc23)c1`, for which the inhibition was 27% (active).

Take `COc1cc(C(CCN2CCN(c3ccccc3)CC2)c2c(OC)cc(OC)c3ccc(=O)oc23)cc(OC)c1OC` (stereo not drawn): the inhibition entry is “inactive”.

Consider `O=C(NNc1ccccc1Cl)C(O)(c1cccc(C(F)(F)F)c1)c1cccc(C(F)(F)F)c1`, for which the inhibition entry is “inactive”.

For `C=CCN(N=Nc1cccc([N+](=O)[O-])c1)c1cccc([N+](=O)[O-])c1`, the inhibition was 39% (active).

Consider `CCCCCCCCCCOC(=O)Cn1c(COc2cccc(OC)c2)[n+](C)c2ccccc21`, for which the inhibition is 28% (active).

Turning to `Cc1ccc(-c2csc(NCCc3nc4cc(Cl)c(Cl)cc4n3CCOCCO)n2)cc1`, the inhibition was 36% (active).

In the case of `Cc1cccc2cc(CN(Cc3nnnn3Cc3ccccc3)C3CCCC3)c(=O)[nH]c12`, the inhibition entry is “inactive”.

Take `COC(=O)Cn1cnc2scc(-c3ccc(C)c(C)c3)c2c1=O`: the inhibition entry was “inactive”.

As to `Cc1ccccc1CSc1nnc(CCCCCNC(=O)OC(C)(C)C)o1`, the inhibition was 22% (active).

Turning to `CCCC(=O)n1nc(NCc2ccc(OC)cc2)nc1NCc1ccc(OC)cc1`, the inhibition result is “inactive”.

Take `C=CCc1cc(S(=O)(=O)c2ccc(O)c(CC=C)c2)ccc1O`: the inhibition was 26% (active).

Regarding `COc1cc(Cl)c(C)cc1NC(=O)CSc1nnc(-c2ccco2)n1CC(C)C`, the inhibition was 25.5% (active).

With `Cc1ccnc(N2CCN(C(=O)CSc3nc4ccccc4nc3N3CCCCC3)CC2)c1`, the inhibition result is “inactive”.

`O=C1CC(NNc2ccccc2)C(=O)N1c1cccc(Cl)c1` (stereo not drawn): the inhibition result was “inactive”.

Regarding `CCOc1ccccc1NC(=O)C1CCCN(S(=O)(=O)c2ccccc2)C1` (stereo not drawn), the inhibition entry is “inactive”.

As to `COc1cccc(-c2cnc(OC(C)(C)C)nc2OC(C)(C)C)c1`, the inhibition result is “inactive”.

For the compound `O=C(NCCc1ccccc1)c1ccc2c(c1)N(Cc1ccccc1)CCS2`, the inhibition is 29% (active).

On to `Cc1c(C(=O)Nc2ccccn2)oc2ccc(Br)cc12`, for which the inhibition was 29.5% (active).

On to `COc1cccc(CN(C)C(=O)CC23CC4CC(CC(C4)C2)C3)c1OC`, for which the inhibition entry is “inactive”.

As to `CCOC(=O)C(C)Sc1nc2ccccc2c(=O)n1CC1CCCCC1` (stereo not drawn), the inhibition is 31.5% (active).

`CC1(C)CC(=O)CC2(C1)NCC(c1ccccc1Cl)c1c2[nH]c2ccccc12` (stereo not drawn): the inhibition is 33% (active).

For the compound `CN(C)c1ccc(C(CNC(=O)c2ccc(F)cc2)c2c[nH]c3ccccc23)cc1` (stereo not drawn), the inhibition is 39% (active).

As for `Cc1cccc(N(C)C(=O)CN2C(=O)COc3ccc(S(=O)(=O)N4CCCCCC4)cc32)c1`, the inhibition entry was “inactive”.

Consider `O=C(CSCc1ccc(Br)cc1)Nc1ccc(S(=O)(=O)N2CCCCCC2)cc1`, for which the inhibition result is “inactive”.

As for `Cc1cccc(N2CCN(C(=O)c3cccc(S(=O)(=O)N4CCc5ccccc5C4)c3)CC2C)c1` (stereo not drawn), the inhibition result was “inactive”.

Take `COc1ccc(C2Nc3ccccc3C(=O)N2Cc2ccccc2)cc1Cn1nnc2ccccc21` (stereo not drawn): the inhibition was 39% (active).

`O=C(CNCCC1=CCCCC1)Nc1ccccc1N1CCCCCC1`: the inhibition is 38.5% (active).

As to `Cc1csc(Nc2ccc(Cl)cc2)[n+]1-c1ccc(Cl)cc1`, the inhibition result was “inactive”.

Regarding `Cc1ccc(C(=O)/C=C/c2c(C)nn(-c3ccccc3)c2Cl)cc1`, the inhibition entry was “inactive”.

For `O=C(/C=C/NNC(=O)c1cccc(Br)c1)c1ccccc1`, the inhibition was 50% (active).

For `COC(=O)C1=C(Nc2ccc(C)cc2)C=C(C)C(C(=O)OC)C1c1ccc(F)cc1` (stereo not drawn), the inhibition is 37.5% (active).

In the case of `Clc1ccc(COn2c(-c3ccc(Cl)cc3Cl)nc3ncccc32)cc1`, the inhibition was 45% (active).

Turning to `CCC(C)(C)n1nnnc1C(c1cccs1)N1CCN(c2nc3ccccc3s2)CC1` (stereo not drawn), the inhibition was 34.5% (active).

In the case of `Cc1ncoc1C(=O)N1CCCC(C(=O)c2ccc3c4c(cccc24)CC3)C1` (stereo not drawn), the inhibition result is “inactive”.

Consider `CCOC(=O)c1cc2sccc2n1Cc1ccc(C#N)cc1`, for which the inhibition was 53% (active).

Take `Cc1ccc(OCc2cc(C(=O)N(C)CCc3ccccc3)no2)cc1C`: the inhibition result was “inactive”.

As to `COc1ccc(-c2noc(CSc3ccc(C)cc3)n2)cc1`, the inhibition entry was “inactive”.

On to `O=C(CSCc1ccc(Cl)cc1)N1CCN(Cc2ccc3c(c2)OCO3)CC1`, for which the inhibition result was “inactive”.

Consider `CC(C)N(C(=O)CSc1nc(COc2ccccc2)nc2ccccc12)C(C)C`, for which the inhibition is 29.5% (active).

`CCCCCCCCCCOC(=O)Cn1c(COc2ccc(C)cc2)[n+](C)c2ccccc21`: the inhibition result was “inactive”.

For `Cc1ccc(C(=O)c2c(NC(=O)c3ccccc3)sc(C)c2C)cc1`, the inhibition entry is “inactive”.

In the case of `O=C(COC(=O)c1ccccc1)Nc1ccccc1Sc1ccccc1`, the inhibition is 34.5% (active).

As to `COc1ccc(CCNc2ncnc3c2nnn3Cc2ccccc2)cc1`, the inhibition entry was “inactive”.

With `Cc1ccc(NC2CCCN(C(=O)CCC3(C)CC3)C2)cc1C` (stereo not drawn), the inhibition entry is “inactive”.

As to `Cc1ccc(CN(N=Nc2nonc2N)c2nonc2N)c(C)c1`, the inhibition is 43.5% (active).

With `CCc1ccccc1NC(=O)/C(=C/c1ccccc1)c1ccccc1`, the inhibition was 51.5% (active).

Consider `Brc1ccc(C2CC(c3ccccc3)=Nc3ccccc3N2)cc1` (stereo not drawn), for which the inhibition was 34.5% (active).

For the compound `COc1cccc(-c2cc3nc4c(c(N5CCC6(CC5)OCCO6)n3n2)CCCC4)c1`, the inhibition was 27% (active).

On to `COc1ccc2c(c1)C(c1cccs1)=NNC(c1cccnc1)=N2`, for which the inhibition was 24.5% (active).

With `CCn1cnc2scc(-c3ccc(C)c(C)c3)c2c1=O`, the inhibition entry is “inactive”.

As for `Cc1ccc(C)c(NC(=S)NNC(=S)Nc2ccc(C(C)C)cc2)c1`, the inhibition result was “inactive”.

For `COc1ccc(CCNC(=O)c2ccccc2OCc2ccccc2)cc1`, the inhibition was 40% (active).

For the compound `O=[N+]([O-])c1ccc(N2CCN(CC(O)COc3ccccc3)CC2)cc1` (stereo not drawn), the inhibition result was “inactive”.
